In ChEMBL document CHEMBL1961873, “Compounds: GSK PKIS; Assays: Nanosyn kinase panel” (2012):

Experiments:
[1] = target: T1, Tyrosine-protein kinase ITK/TSK (Homo sapiens) (UniProt Q08881); settings: at 1 µM;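 also: values are mean percent inhibition of ITK from the GSK PKIS screen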
T1 sequence (whole entry): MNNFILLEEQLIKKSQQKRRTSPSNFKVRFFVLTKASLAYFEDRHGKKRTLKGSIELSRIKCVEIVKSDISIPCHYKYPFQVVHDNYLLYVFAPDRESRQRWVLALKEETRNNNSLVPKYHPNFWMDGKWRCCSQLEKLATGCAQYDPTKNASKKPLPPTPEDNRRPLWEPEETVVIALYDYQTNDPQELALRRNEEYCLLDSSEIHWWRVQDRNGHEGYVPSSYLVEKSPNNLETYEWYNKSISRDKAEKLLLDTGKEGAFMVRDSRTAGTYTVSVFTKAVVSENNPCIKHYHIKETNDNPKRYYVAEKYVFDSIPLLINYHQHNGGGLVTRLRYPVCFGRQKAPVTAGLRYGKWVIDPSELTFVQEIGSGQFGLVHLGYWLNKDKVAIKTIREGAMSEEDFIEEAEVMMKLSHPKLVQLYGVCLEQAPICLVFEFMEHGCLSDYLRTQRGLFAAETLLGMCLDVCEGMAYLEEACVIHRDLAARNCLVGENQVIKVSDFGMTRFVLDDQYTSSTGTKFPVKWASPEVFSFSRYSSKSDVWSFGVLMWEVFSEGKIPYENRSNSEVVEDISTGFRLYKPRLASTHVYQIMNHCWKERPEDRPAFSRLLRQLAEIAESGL

[2] = target: Tyrosine-protein kinase JAK1 (Homo sapiens) (UniProt P23458); settings: at 0.1 µM
Sequence of Tyrosine-protein kinase JAK1 (Homo sapiens) (P23458 whole entry): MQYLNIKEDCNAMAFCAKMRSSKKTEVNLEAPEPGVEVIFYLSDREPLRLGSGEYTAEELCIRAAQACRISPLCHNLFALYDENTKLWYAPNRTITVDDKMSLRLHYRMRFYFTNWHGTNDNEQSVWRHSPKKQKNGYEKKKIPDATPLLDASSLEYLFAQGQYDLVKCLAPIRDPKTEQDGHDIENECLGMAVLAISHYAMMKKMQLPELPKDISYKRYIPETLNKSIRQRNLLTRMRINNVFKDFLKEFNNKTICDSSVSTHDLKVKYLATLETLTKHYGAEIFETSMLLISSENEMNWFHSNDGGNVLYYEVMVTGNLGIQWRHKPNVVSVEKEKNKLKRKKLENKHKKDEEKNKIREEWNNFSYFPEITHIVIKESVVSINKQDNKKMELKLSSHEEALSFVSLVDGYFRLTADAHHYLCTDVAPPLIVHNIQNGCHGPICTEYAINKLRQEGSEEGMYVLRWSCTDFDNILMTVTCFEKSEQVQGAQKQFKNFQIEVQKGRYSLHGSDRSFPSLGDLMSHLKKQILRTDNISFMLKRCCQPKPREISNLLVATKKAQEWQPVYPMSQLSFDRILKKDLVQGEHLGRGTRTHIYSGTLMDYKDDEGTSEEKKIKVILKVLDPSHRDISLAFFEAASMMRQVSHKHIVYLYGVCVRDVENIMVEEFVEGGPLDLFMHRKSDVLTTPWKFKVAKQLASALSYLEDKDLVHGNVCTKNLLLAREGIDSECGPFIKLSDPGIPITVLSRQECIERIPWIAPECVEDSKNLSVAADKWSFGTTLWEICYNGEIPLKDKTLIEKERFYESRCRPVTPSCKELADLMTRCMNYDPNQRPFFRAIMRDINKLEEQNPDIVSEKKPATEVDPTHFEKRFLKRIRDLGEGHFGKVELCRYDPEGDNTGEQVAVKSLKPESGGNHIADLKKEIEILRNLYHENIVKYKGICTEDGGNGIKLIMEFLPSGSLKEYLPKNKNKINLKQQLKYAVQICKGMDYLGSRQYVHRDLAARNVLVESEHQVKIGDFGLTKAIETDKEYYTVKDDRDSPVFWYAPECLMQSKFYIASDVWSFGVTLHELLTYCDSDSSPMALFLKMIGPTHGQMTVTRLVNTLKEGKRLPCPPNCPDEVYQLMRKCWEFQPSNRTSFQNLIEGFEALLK

[3] = target: Tyrosine-protein kinase JAK1 (Homo sapiens) (UniProt P23458); settings: at 1 µM
[4] = target: Tyrosine-protein kinase JAK2 (Homo sapiens) (UniProt O60674); settings: at 0.1 µM
[5] = target: Tyrosine-protein kinase JAK2 (Homo sapiens) (UniProt O60674); settings: at 1 µM
[6] = target: T2, Tyrosine-protein kinase JAK3 (Homo sapiens) (UniProt P52333); settings: at 0.1 µM
T2 sequence (whole entry): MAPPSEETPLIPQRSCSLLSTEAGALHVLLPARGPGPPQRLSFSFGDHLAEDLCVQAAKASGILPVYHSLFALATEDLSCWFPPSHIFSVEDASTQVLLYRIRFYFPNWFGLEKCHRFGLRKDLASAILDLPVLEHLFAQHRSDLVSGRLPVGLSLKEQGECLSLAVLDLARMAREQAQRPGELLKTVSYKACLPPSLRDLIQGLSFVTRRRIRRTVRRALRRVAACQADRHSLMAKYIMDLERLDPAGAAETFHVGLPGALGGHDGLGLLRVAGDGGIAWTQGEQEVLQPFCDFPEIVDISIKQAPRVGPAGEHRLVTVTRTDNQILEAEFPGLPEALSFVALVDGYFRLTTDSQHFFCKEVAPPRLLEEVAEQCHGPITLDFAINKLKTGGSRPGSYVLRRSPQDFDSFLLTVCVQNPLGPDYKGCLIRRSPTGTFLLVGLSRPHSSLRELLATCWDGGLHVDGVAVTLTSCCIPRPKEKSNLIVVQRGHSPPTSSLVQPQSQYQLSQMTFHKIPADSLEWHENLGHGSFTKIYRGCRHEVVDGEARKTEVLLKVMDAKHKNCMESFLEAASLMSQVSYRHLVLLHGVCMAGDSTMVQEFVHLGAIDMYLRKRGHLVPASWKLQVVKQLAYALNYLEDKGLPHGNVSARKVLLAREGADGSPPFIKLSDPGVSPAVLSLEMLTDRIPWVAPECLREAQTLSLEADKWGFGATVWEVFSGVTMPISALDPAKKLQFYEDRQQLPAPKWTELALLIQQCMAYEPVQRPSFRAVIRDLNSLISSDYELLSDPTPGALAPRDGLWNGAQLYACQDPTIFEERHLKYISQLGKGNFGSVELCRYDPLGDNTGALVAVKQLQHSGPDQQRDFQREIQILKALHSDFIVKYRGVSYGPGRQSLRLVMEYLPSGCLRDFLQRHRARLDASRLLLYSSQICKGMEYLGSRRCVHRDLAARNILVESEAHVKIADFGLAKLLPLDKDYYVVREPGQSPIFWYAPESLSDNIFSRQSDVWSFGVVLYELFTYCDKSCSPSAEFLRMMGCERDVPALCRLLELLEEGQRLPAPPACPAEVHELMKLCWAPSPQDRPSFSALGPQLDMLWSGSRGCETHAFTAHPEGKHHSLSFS

[7] = target: T2, Tyrosine-protein kinase JAK3 (Homo sapiens); settings: at 1 µM
[8] = target: Vascular endothelial growth factor receptor 2 (Homo sapiens) (UniProt P35968); settings: at 0.1 µM
Sequence of Vascular endothelial growth factor receptor 2 (Homo sapiens) (P35968 whole entry): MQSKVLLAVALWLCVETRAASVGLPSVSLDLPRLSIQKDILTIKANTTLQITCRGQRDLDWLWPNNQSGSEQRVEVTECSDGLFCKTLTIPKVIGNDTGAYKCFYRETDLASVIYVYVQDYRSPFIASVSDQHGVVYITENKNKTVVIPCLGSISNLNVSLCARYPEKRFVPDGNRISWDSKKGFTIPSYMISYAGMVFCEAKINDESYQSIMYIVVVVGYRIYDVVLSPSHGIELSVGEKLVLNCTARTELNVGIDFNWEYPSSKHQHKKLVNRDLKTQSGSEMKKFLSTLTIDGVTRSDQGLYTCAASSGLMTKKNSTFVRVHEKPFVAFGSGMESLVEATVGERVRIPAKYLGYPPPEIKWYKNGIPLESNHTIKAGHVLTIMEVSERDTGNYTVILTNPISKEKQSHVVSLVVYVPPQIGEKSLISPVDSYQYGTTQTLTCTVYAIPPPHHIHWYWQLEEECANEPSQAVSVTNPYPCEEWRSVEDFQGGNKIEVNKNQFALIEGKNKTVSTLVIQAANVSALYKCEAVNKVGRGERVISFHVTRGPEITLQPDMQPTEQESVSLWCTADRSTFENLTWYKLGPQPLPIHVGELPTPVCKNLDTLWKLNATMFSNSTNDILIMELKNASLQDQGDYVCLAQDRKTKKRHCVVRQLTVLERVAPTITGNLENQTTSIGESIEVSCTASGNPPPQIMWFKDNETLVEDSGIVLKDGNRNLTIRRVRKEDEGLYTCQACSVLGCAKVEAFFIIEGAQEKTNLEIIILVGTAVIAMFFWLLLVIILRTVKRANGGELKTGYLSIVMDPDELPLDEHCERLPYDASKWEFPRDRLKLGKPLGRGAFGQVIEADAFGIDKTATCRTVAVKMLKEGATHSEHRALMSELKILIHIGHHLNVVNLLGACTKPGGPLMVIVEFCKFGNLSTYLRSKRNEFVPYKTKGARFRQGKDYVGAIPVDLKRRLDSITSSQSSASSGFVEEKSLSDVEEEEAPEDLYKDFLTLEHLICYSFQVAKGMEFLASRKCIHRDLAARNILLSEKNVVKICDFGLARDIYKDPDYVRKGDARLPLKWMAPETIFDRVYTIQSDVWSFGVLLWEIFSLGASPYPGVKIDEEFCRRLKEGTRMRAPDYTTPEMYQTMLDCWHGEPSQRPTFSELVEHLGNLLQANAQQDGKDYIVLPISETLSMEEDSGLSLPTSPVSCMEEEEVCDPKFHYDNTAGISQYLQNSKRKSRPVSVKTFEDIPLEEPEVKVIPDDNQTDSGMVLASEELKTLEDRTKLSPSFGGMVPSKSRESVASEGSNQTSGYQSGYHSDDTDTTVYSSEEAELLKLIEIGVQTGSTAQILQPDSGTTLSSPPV

[9] = target: Vascular endothelial growth factor receptor 2 (Homo sapiens) (UniProt P35968); settings: at 1 µM
[10] = target: Mast/stem cell growth factor receptor Kit (Homo sapiens) (UniProt P10721); settings: at 0.1 µM
Sequence of Mast/stem cell growth factor receptor Kit (Homo sapiens) (P10721 whole entry): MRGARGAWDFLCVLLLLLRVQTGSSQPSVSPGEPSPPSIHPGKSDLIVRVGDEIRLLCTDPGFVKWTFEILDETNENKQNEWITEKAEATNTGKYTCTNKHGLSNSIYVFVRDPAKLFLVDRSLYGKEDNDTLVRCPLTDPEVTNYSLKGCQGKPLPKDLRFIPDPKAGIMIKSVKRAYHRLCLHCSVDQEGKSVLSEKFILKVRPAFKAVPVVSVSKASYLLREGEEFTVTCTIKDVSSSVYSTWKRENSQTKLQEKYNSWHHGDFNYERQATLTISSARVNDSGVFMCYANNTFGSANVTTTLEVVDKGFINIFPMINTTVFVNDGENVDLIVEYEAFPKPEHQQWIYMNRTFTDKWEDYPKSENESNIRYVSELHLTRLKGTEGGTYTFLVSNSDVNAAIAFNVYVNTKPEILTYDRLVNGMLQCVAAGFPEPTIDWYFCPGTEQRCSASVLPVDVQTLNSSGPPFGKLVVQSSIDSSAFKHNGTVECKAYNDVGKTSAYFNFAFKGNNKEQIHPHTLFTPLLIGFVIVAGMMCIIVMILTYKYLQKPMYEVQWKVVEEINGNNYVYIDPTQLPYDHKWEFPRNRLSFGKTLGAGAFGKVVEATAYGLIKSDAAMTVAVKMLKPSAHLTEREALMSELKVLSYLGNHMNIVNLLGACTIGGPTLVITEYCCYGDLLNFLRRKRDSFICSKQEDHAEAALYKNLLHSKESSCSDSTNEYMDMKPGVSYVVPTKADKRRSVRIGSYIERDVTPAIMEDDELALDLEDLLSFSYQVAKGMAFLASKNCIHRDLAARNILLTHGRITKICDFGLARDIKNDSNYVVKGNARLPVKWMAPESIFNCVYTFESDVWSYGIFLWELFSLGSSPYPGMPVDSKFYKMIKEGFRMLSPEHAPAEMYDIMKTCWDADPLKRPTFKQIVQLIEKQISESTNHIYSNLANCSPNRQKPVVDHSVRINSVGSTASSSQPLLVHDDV

[11] = target: Mast/stem cell growth factor receptor Kit (Homo sapiens) (UniProt P10721); settings: at 1 µM
[12] = tested on: Mast/stem cell growth factor receptor Kit (Homo sapiens), P10721 [D816V]; settings: at 0.1 µM
Sequence of Mast/stem cell growth factor receptor Kit (Homo sapiens), P10721 [D816V] (P10721 whole entry D816V): as the sequence (P10721 whole entry) above, with D816V counted along it

[13] = tested on: Mast/stem cell growth factor receptor Kit (Homo sapiens), P10721 [D816V]; settings: at 1 µM
[14] = tested on: Mast/stem cell growth factor receptor Kit (Homo sapiens), P10721 [T670I]; settings: at 0.1 µM
Sequence of Mast/stem cell growth factor receptor Kit (Homo sapiens), P10721 [T670I] (P10721 whole entry T670I): as the sequence (P10721 whole entry) above, with T670I counted along it

[15] = tested on: Mast/stem cell growth factor receptor Kit (Homo sapiens), P10721 [T670I]; settings: at 1 µM
[16] = tested on: Mast/stem cell growth factor receptor Kit (Homo sapiens), P10721 [V560G]; settings: at 0.1 µM
Sequence of Mast/stem cell growth factor receptor Kit (Homo sapiens), P10721 [V560G] (P10721 whole entry V560G): as the sequence (P10721 whole entry) above, with V560G counted along it

[17] = tested on: Mast/stem cell growth factor receptor Kit (Homo sapiens), P10721 [V560G]; settings: at 1 µM
[18] = target: Tyrosine-protein kinase Lck (Homo sapiens) (UniProt P06239); settings: at 0.1 µM
Sequence of Tyrosine-protein kinase Lck (Homo sapiens) (P06239 2-509 limits assumed): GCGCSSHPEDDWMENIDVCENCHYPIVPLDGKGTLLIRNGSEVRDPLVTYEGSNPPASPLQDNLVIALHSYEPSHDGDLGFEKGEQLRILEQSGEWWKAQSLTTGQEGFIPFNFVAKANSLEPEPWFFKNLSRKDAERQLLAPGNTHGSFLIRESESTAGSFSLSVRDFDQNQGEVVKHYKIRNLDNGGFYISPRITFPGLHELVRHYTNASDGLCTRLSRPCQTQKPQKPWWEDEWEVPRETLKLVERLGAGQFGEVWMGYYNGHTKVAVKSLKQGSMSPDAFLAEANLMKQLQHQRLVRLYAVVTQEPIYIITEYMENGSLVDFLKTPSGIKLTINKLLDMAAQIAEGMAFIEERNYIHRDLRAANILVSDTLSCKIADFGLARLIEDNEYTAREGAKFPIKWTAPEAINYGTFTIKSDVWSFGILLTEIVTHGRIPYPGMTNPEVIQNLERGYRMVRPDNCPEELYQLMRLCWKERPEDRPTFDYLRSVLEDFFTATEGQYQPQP

[19] = target: Tyrosine-protein kinase Lck (Homo sapiens) (UniProt P06239); settings: at 1 µM
[20] = target: Leukocyte tyrosine kinase receptor (Homo sapiens) (UniProt P29376); settings: at 0.1 µM
Sequence of Leukocyte tyrosine kinase receptor (Homo sapiens) (P29376 whole entry): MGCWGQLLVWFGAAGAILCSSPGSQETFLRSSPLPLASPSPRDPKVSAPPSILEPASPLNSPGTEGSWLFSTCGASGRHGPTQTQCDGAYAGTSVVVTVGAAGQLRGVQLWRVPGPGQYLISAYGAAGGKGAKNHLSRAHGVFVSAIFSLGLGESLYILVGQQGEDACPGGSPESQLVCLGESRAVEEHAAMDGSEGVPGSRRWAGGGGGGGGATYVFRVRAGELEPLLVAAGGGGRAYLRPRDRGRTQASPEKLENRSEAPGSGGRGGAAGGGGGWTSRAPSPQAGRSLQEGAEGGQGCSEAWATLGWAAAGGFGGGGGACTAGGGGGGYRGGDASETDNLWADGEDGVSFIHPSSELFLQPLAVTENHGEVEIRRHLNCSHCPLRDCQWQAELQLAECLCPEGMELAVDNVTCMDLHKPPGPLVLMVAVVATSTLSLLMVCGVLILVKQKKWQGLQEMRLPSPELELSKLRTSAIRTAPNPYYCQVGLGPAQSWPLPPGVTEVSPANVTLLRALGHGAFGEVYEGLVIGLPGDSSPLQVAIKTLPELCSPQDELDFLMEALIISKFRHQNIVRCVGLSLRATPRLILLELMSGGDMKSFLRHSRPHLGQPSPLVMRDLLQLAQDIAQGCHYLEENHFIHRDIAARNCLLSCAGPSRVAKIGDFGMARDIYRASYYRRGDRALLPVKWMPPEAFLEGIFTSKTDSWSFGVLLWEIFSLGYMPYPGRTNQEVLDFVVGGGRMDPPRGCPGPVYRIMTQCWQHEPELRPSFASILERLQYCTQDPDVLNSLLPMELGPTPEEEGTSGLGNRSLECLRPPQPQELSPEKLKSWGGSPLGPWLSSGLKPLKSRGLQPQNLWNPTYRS

| SMILES | inhibition [1] | inhibition [2] | inhibition [3] | inhibition [4] | inhibition [5] | inhibition [6] | inhibition [7] | inhibition [8] | inhibition [9] | inhibition [10] | inhibition [11] | inhibition [12] | inhibition [13] | inhibition [14] | inhibition [15] | inhibition [16] | inhibition [17] | inhibition [18] | inhibition [19] | inhibition [20] |
| --- | --- | --- | --- | --- | --- | --- | --- | --- | --- | --- | --- | --- | --- | --- | --- | --- | --- | --- | --- | --- |
| [O-][S+]1CCN(Cc2ccc(-c3ccc4ncnc(Nc5ccc(OCc6ccccc6)c(Cl)c5)c4c3)o2)CC1 | 1.13% | 1.27% | 2.62% | 0.66% | -0.25% | -1.01% | -0.24% | 0.96% | 4% | 1.98% | 0.65% | -2.21% | -2.37% | 4.79% | 4.66% | -1.31% | -1.84% | 1.46% | 5.8% | 2.41% |
| O=C1Nc2ccccc2/C1=C/Nc1ccc2[nH]c(=O)[nH]c2c1 | 5.35% | 3.96% | 20.8% | 1.12% | 1.93% | -1.44% | 8.66% | 13.7% | 48.1% |  | 84.4% | 3.67% | 10.1% | 13.6% | 71.7% | -0.78% | 21.8% | 3.64% | 11.9% | 5.48% |
| CC(C)c1ccc2c(c1)NC(=O)/C2=N/Nc1ccc(S(N)(=O)=O)cc1 | 2.46% | -0.53% | 0.94% | -1.94% | -0.2% | -0.51% | 1.08% | 1.26% | 4.21% | 7.67% | 31.5% | -0.12% | 1.26% | 0.1% | 5.91% | 9.17% | 19.4% | 1.79% | 8.63% | 1.63% |
| O=S(=O)(CCOCc1ccc(-c2ccc3ncnc(Nc4ccc(OCc5cccc(F)c5)c(Cl)c4)c3c2)o1)c1ccccc1 | 1% | 1.54% | 2.21% | 0.38% | 0.42% | 0.16% | 2.6% | 1.71% | 8% | 1.81% | 0.51% | 0.43% | -1.83% | 5.11% | 0.78% | -1.47% | -2.4% | 1.96% | 3.4% | 2.35% |
| CS(=O)(=O)Nc1cccc(-c2ccc3c(NC(=O)C4CC4)n[nH]c3c2)c1 | 1.71% | 0.09% | 0.48% | 0.43% | 1.32% | -0.13% | 2.96% | 1.1% | 7.91% | -1.41% | -3.67% | 1.45% | 0.35% | -1.01% | -2.29% | 0.19% | 0.6% | 1.99% | 6.14% | 1.68% |
| c1ccc(Nc2ncc(-c3ccccc3)o2)cc1 | 1.67% | 8.4% | 8.08% | 1.08% | 1.6% | -1.29% | -1.89% | 4.68% | 19.8% | 30.9% | 88.1% | 1.88% | 3.71% | 4.48% | 40% | 1.47% | 50.4% | 3.52% | 10.9% | 6.86% |
| COc1cccc(-n2nc(C)c3c(N/N=C(\C)c4ccncc4)ncnc32)c1 | -0.01% | 0.91% | 4.07% | -0.64% | 1.79% | -1.14% | 0.38% | 1.62% | 4.01% | 1.56% | 2.68% | -0.3% | -0.84% | -1.32% | 0.13% | 2.07% | 0.19% | 0.65% | 2.98% | 1.52% |
| COc1cccc(-n2ncc3c(N/N=C/c4ccc(S(C)(=O)=O)cc4)ncnc32)c1 | 0.29% | 1.39% | 6.92% | 1.22% | 11.5% | -4.07% | 5.53% | 31.4% | 66.4% | 16% | 61.6% | 1.61% | 9.23% | 7.49% | 44.8% | 1.83% | 7.89% | 37.7% | 73.9% | 1.43% |
| NS(=O)(=O)c1ccc(-c2cc3ccncc3cc2OCc2ccccc2)cc1 | 0.35% | 3.02% | 10% | 1.43% | 3.23% | -0.75% | -1.27% | 4.82% | 8.11% | 4.01% | 8.06% | 2.17% | 3.92% | 2.02% | 4.23% | 0.41% | 0.33% | 1.15% | 3.87% | 6.08% |
| Cc1ccc(C(=O)NC2CC2)cc1-c1ccc2[nH]ncc2c1 | -0.97% | -3.33% | -8.73% | -1.66% | -1.51% | 1.08% | 2.55% | -3.15% | 3.28% | -5.04% | 9.73% | -2.2% | -3.32% | -2.37% | -3.32% | 1.39% | 6.83% | -0.97% | 1.92% | -2.04% |
| COc1cc2ncnc(Nc3ccc4c(cnn4Cc4ccccc4)c3)c2cc1OC | 1.9% | 4.18% | 2.43% | 1.01% | 1.11% | -1.67% | 1.82% | 6.63% | 47.6% | 2.37% | 9.47% | 1.06% | 2.79% | 2.31% | 2.58% | -3.09% | 2.41% | 19.5% | 61.1% | 2.67% |
| C[C@@H](Oc1cc(-n2cnc3ccc(OCC4CCN(C)CC4)cc32)sc1C(N)=O)c1ccccc1C(F)(F)F | 0.89% | -1.08% | -2.39% | -0.93% | 2.51% | -0.8% | 30.1% | 2.65% | 34.4% | -0.76% | 0.09% | -2% | -1.63% | -0.04% | 0.36% | 2.2% | 4.85% | 5.2% | 33.8% | -0.86% |
| CN(C)C(=O)O[C@@H]1CN[C@@H](C#Cc2cc3ncnc(Nc4ccc(OCc5cccc(F)c5)c(Cl)c4)c3s2)C1 | 0.1% | 1.28% | 0.05% | 0.23% | -0.45% | 0.14% | 2.09% | 0.75% | 3.31% | -1.17% | -0.23% | 1.36% | -2.75% | -2.12% | -2.74% | 0.19% | 4.14% | 1.89% | 5.66% | 0.9% |
